Data reported in PubChem BioAssay (NCI).
Compounds without any hit were thinned out: in the full panel of roughly 83,000, 20% have a hit.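 Single-concentration screen, 48 h exposure, 96-well plates. Endpoint: percent growth. Below 10 = active.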 Unmarked numbers belong to inactive results. Calls of active or inactive are those of the source.

How the values were obtained:
Assay in all cases: NCI-60 one-dose screen, 48 h (100 = growth as untreated, 0 = no growth, -100 = all killed)
Conditions in all cases: 10 µM unless noted
T-47D breast = tested on: T-47D breast
BT-549 breast = tested on: BT-549 breast
MDA-MB-435 melanoma = tested on: MDA-MB-435 melanoma
SW-620 colon = tested on: SW-620 colon
MCF7 breast = tested on: MCF7 breast
HCT-116 colon = tested on: HCT-116 colon
HCC-2998 colon = tested on: HCC-2998 colon
KM12 colon = tested on: KM12 colon

SMILES	growth (T-47D breast)	growth (BT-549 breast)	growth (MDA-MB-435 melanoma)	growth (SW-620 colon)	growth (MCF7 breast)	growth (HCT-116 colon)	growth (HCC-2998 colon)	growth (KM12 colon)
O=C1N(Cc2ccccc2Cl)c2ccccc2C12NN=C(c1cccc(Cl)c1)S2 (stereo not drawn)	6.86% (active)	-20% (active)	2.22% (active)	9.59% (active)	1.43% (active)	9.78% (active)	-61% (active)	21.4%
COC(=O)c1n[nH]c2ccc3nc(-c4cn[nH]c4C(F)(F)F)c4c(c3c12)CCCC4	57%	35.5%	39.3%	28.3%	53%	22.9%	15.7%	26.8%
CN(Cc1ccc(C(F)(F)F)cc1)CC(O)C(=O)Nc1ccc(Cl)cc1 (stereo not drawn)	18.4%	56.1%	-4.56% (active)	-41.5% (active)	-23.4% (active)	-94.3% (active)	-48.2% (active)	-36.1% (active)
Cn1ccnc1C(=O)C(=O)Nc1ccc(CC(=O)Nc2ccccc2)cc1	112%	103%	101%	102%	92.1%	114%	106%	105%
CCCCNC(=O)Oc1ccc(/C(=C(/CC)Cc2ccccc2)c2ccc(OCCN3CCCCCC3)cc2)cc1	-24.9% (active)	87.3%	61.5%	25.1%	0.876% (active)	-76.3% (active)	34%	37.5%
Fc1cc2c(cc1Cl)N(c1ncnc3ccc(-c4cnc5[nH]ncc5c4)cc13)CC2	17.8%	62.8%	74.1%	80.2%	30.9%	70.3%	69.1%	77.8%
COc1cc(OC)c2sc(-c3ccc(-n4cncc4-c4ccc(OC)c(OC)c4)cc3)nc2c1	29.7%	44.5%	53.3%	55.7%	44.5%	40.8%	76.4%	52.8%
CN([O-])c1nc(N(C)[O-])nc(N2CCOCC2)n1.CN([O-])c1nc(N(C)[OH2+])nc(N2CCOCC2)n1.[Fe+3]	93% [100 µM]	85.8% [100 µM]	-30.5% [100 µM] (active)	58.3% [100 µM]	90.1% [100 µM]	65.8% [100 µM]	114% [100 µM]	33.6% [100 µM]
CCCCN1C(=O)/C(=c2\sc3n(c2=O)C2C(NN=3)N(CC)C(=O)N2CC)c2ccccc21 (stereo not drawn)	20.5%	20.6%	-34% (active)	28.3%	5.32% (active)	3.15% (active)	6.49% (active)	16.1%
COC1=CC(c2ccc[nH]2)=N/C1=C\c1[nH]c(C)c(C(=O)OCc2ccccc2)c1C	-73.4% (active)	-13.8% (active)	-69.7% (active)	-25.5% (active)	-76.3% (active)	-75.4% (active)	-54.5% (active)	-71.3% (active)
CC(=O)Cc1nsc(NC(=O)c2cc(-c3cc(Cl)cc(Cl)c3)oc2C)n1	88.1%	98.1%	101%	101%	97.4%	107%	99.9%	103%
COC(=O)c1cc(-c2ccc(OC)cc2)[nH]c1N/N=C/c1c(Cl)cccc1Cl	45.5%	-9.36% (active)	-54.7% (active)	9.62% (active)	1.03% (active)	-64.5% (active)	67.4%	2.76% (active)
N#Cc1cccc(NC(=O)c2oc3ccccc3c2-c2cnn(-c3ccccc3)c2)c1	49.6% [50 µM]	72.5% [50 µM]	97.9% [50 µM]	89% [50 µM]	57.3% [50 µM]	70.9% [50 µM]	71.1% [50 µM]	81.5% [50 µM]
CCCCCCCCCCCCCCCC(N)c1ccccc1 (stereo not drawn)	33.5%	92.9%	6.53% (active)	-49.3% (active)	-67.3% (active)	-100% (active)	-98.2% (active)	-75.4% (active)
CCc1n(Cc2ccc3ccccc3c2)cc[n+]1Cc1ccc2ccccc2c1	-10.2% (active)	-2.05% (active)	-22.1% (active)	16%	2.44% (active)	4.69% (active)	-6.82% (active)	-52.2% (active)
COc1ccc(-c2csc(N(C(=O)N3CCN(c4cc5c(cc4F)c(=O)c(C(=O)O)cn5C4CC4)CC3)c3ccccc3)n2)cc1	17.1%	-4.67% (active)	16.9%	17.4%	8.74% (active)	6.33% (active)	24.1%	5.96% (active)

SMILES	growth (T-47D breast)	growth (BT-549 breast)	growth (MDA-MB-435 melanoma)	growth (SW-620 colon)	growth (MCF7 breast)	growth (HCT-116 colon)	growth (HCC-2998 colon)	growth (KM12 colon)
CC[C@@H](C(=O)[C@@H](C)[C@@H](O)[C@H](C)[C@@H]1O[C@@H]([C@@H](CC)C(=O)NCCc2ccc(F)cc2)CC[C@@H]1C)C1O[C@]2(C=CC(=O)[C@]3(CC[C@@](C)([C@H]4CC[C@](O)(CC)[C@H](C)O4)O3)O2)[C@H](C)C[C@@H]1C (stereo partly drawn)	15%	54.1%	39.3%	40.4%	18.4%	16.9%	63.8%	42.6%
CSc1nnc(-c2cnn3c2NC(c2ccccc2)C3)n1-c1ccc(C(F)(F)F)cc1 (stereo not drawn)	54.2%	85.7%	-25.7% (active)	50.9%	26.9%	46%	85.9%	49.3%
CCCCN[C@H]1CC[C@@]2(C)[C@@H](CC[C@@]3(C)[C@H]2[C@H](O)C[C@H]2/C(=C(\CCC=C(C)C)C(=O)OC)[C@@H](OC(C)=O)C[C@@]23C)[C@@H]1C	105%	93.5%	98%	95.9%	90.8%	102%	99.3%	104%
CN1CCN(Cc2ccc3c(NNC(=O)c4ccccc4)nc4cc(F)ccc4n23)CC1	24.7%	49%	28.1%	25.3%	13.9%	27%	32.1%	20%
O=C(NNc1nccc(Nc2ccc(S(=O)(=O)Nc3ccncc3)cc2)n1)c1ccccc1	92.6%	89.5%	105%	106%	94%	99.2%	21.4%	101%
Cc1cccc2c1NC(=O)C2(c1ccc(O)cc1)c1ccc(O)cc1	-18.8% (active)	-35.9% (active)	105%	103%	1.54% (active)	68.7%	42.9%	60.1%
CCOC(=O)C1=NN(c2ccccc2)C(=O)/C1=C\N1C(=O)CC(=O)NC1=S	85.9%	101%	-22.1% (active)	93.7%	102%	101%	112%	99.4%
Cc1nn(-c2ccccc2)c(Oc2ccccn2)c1-c1nc2ccccc2s1	88%	95.4%	103%	105%	84%	91.5%	103%	87.6%
O=C(O)c1ccc(-n2cc(/C=N/Nc3ccc(F)cc3)c(-c3cc4ccccc4oc3=O)n2)cc1	63.7%	80%	77.5%	64.5%	66.1%	56.5%	88.3%	77.7%
COc1ccc(-c2csc(NC(=O)CSc3nc(-c4ccccc4)cc(=O)[nH]3)n2)cc1	15.1%	8.89% (active)	49.9%	93.5%	50.7%	35.8%	83.5%	73.9%
COc1ccc(/C(C)=C(/c2ccc(OCCCN(C)C)cc2)c2ccc(OC(=O)Cc3ccccc3)cc2)cc1	38.2%	76.5%	71.9%	91.8%	25.4%	57.4%	86.7%	73.9%
C/C(=N/O)c1ccc(F)cc1	91.4%	88.2%	112%	48.6%	54.3%	51.9%	130%	106%
Cn1cc(-c2nc(-c3c[nH]c4ccncc34)cs2)c2ccccc21	12.4%	84.4%	-89.9% (active)	-47% (active)	4.55% (active)	-63.4% (active)	-52.3% (active)	18.7%
CC1=C(C(=O)OC(C)C)C(c2ccc3c(c2)OCO3)NC(=S)N1 (stereo not drawn)	91.4%	96%	106%	107%	98.7%	95.6%	115%	108%
Cc1ccc(NC(=S)NNC(=S)NNc2ccccc2)cc1C	98.1%	120%	110%	106%	98.9%	116%	123%	90.8%
